PubChem BioAssay
Calls of active or inactive are those of the source.

Experiments:
[1] = target: Albumin (Bos taurus) (UniProt P02769); test: compounds binding labelled BSA control protein – biochemical, small-molecule microarray, Alexa647 label, 635/667 nm fluorescence, artefact control for SMM control protein annotation, profiling panel (AID 1118); conditions: BSA-A647 binding, fluorescence 635 nm, higher = more signal;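 further: score merges 667 nm emission intensity and signal-to-noise per printed compound spot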
Albumin (Bos taurus), sequence (P02769 whole entry, looked up): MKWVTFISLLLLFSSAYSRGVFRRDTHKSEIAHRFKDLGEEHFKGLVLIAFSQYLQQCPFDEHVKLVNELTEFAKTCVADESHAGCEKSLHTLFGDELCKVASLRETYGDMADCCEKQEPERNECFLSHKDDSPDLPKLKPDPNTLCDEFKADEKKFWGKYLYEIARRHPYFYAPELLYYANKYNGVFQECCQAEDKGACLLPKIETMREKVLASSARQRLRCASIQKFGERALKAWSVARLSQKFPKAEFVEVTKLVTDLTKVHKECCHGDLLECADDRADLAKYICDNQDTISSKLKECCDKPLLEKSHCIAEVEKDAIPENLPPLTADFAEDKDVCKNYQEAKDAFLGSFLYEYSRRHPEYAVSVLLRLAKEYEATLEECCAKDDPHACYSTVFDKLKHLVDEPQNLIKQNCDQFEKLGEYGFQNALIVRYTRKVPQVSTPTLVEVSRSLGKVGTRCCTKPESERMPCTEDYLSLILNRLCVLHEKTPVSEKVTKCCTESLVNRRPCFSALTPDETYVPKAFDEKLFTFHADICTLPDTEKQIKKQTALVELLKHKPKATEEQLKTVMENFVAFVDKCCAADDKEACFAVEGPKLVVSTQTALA

[2] = probe aXIP binding to arrayed compounds – biochemical, NeuroSMM set, 635/667 nm fluorescence, primary screen (AID 1119); conditions: small-molecule microarray, higher = more signal, called active from +8 up or from −8 down;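 further: probe is the protein aXip251-270 applied at 1 µg/mL to compound-printed slides; binding of probe to printed compounds measured as 667 nm fluorescence plus signal to noise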
[3] = probe aNOTCH3 binding on compound microarray – biochemical, small-molecule microarray, 635/667 nm fluorescence, primary screen (AID 1120); conditions: higher = more signal;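 further: probe is a biotin-tagged antibody raised against NOTCH3 rather than NOTCH3 protein; score merges spot fluorescence near 667 nm with spot signal to noise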
[4] = probe aNOTCH2 binding on compound microarray – biochemical, small-molecule microarray, 635/667 nm fluorescence, primary screen (AID 1121); conditions: higher = more signal;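 further: score merges feature fluorescence read at 667 nm with its signal to noise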
[5] = target: Carbonic anhydrase 2 (Homo sapiens) (UniProt P00918); test: compounds binding carbonic anhydrase 2 – biochemical, small-molecule microarray, Alexa647-labelled CAII, profiling panel (AID 1122); conditions: CAII-A647 binding fluorescence, higher = more signal
[6] = COS7 lysate on small-molecule microarray, probe aHis, 635 nm (AID 1123); conditions: COS7 cell lysate, fluorescence, higher = more signal;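 further: z-score combines 667nm fluorescence intensity with signal-to-noise per printed compound spot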
[7] = probe aLAP1 signal on lysate-treated microarray – cell lysate, small-molecule microarray, COS7 lysate, primary screen (AID 1124); conditions: probe aLAP1, fluorescence, higher = more signal;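 further: lysate comes from COS7 cells expressing LAP1 and is applied at 0.3 µg/mL; score merges spot fluorescence near 667 nm with signal-to-noise over triplicate slides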
[8] = tested on: Sam68 (KHDRBS1); test: compounds binding KHDRBS1 protein – biochemical, small-molecule microarray, 635 nm fluorescence, primary screen (AID 1125); conditions: higher = more signal;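 further: score merges 667 nm channel intensity with signal to noise over triplicate slides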
[9] = tested on: Chordin-like protein 2 (CHRDL2); test: compounds binding chordin-like 2 – biochemical, small-molecule microarray, 635 nm fluorescence, primary screen (AID 1126); conditions: fluorescence 635 nm, higher = more signal;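 further: printed compound slides probed with Chrdl2 protein at 4 µg/mL for 1 h at 4 C; score merges 667 nm emission intensity with signal to noise over three replicate slides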
[10] = target: Concanavalin-A (Canavalia ensiformis) (UniProt P02866); test: compounds binding concanavalin A lectin – biochemical, small-molecule microarray, Alexa647 label, 635 nm, artefact control for SMM control protein annotation, primary screen (AID 1127); conditions: ConA-A647 binding fluorescence, higher = more signal;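 further: z combines 667 nm emission intensity with signal-to-noise across three replicate slides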
Concanavalin-A (Canavalia ensiformis), sequence (P02866 whole entry, looked up): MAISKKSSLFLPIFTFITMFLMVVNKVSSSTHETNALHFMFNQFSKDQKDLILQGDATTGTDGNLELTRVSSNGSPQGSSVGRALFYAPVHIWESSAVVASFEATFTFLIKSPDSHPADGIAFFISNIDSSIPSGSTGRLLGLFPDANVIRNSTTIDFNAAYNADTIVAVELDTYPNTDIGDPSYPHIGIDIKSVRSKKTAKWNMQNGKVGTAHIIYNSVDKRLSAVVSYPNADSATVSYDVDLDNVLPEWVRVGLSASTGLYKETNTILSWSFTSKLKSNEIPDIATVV

[11] = compounds binding Alexa647 anti-His antibody – biochemical, small-molecule microarray, 635 nm fluorescence, artefact control for SMM control protein annotation, primary screen (AID 1128); conditions: higher = more signal;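 further: score merges feature fluorescence with signal-to-noise for each printed compound spot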
[12] = tested on: Human papillomavirus type 1a E7 protein (residues 1-88); test: HPV1a E7 small-molecule binders, primary screen, biochemical, small-molecule microarray, residues 1-88, 635 nm (AID 1129); conditions: small-molecule microarray binding, fluorescence 635 nm; higher = more signal
[13] = target: Focal adhesion kinase 1 (Homo sapiens) (UniProt Q05397); test: PTK2 protein binding on printed compound slides – biochemical, small-molecule microarray, 635/667 nm fluorescence, BSA, DTT, primary screen (AID 1130); conditions: 635 nm fluorescence, higher = more signal;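 further: composite of spot emission at 667 nm and signal to noise over triplicate slides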
Focal adhesion kinase 1 (Homo sapiens), sequence (Q05397 whole entry, looked up): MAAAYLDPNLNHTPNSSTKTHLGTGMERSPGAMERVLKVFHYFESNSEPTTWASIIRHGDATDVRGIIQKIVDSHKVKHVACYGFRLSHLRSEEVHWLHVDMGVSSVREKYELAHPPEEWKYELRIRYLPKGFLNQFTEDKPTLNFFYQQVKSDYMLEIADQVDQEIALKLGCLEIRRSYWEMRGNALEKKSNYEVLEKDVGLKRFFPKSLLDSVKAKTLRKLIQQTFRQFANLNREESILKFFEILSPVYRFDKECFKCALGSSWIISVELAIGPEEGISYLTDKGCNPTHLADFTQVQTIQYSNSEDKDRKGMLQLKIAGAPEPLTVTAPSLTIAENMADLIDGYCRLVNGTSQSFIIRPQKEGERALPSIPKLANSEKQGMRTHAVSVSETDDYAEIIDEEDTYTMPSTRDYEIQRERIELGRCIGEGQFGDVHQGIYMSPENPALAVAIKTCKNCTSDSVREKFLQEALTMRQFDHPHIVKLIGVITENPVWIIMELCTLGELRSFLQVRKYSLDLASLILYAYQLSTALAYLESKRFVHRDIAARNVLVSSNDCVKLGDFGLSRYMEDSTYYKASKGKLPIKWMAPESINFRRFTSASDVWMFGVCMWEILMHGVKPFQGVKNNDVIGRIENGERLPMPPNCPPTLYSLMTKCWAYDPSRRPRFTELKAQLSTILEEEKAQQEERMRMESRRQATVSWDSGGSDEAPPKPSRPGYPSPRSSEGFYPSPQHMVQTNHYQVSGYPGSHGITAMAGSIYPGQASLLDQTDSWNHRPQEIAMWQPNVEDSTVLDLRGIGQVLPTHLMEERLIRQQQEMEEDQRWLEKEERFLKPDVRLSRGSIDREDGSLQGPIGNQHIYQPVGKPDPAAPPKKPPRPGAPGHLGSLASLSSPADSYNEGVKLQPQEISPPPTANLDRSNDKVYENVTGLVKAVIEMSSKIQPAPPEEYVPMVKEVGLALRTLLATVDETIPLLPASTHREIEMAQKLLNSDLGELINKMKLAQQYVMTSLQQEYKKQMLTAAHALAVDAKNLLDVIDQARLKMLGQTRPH

[14] = tested on: Fibrinogen (Alexa647-labelled); test: Alexa647-fibrinogen binding to printed small molecules – biochemical, small-molecule microarray, 635/667 nm fluorescence, artefact control for SMM control-protein annotation, profiling panel (AID 1131); conditions: fibrinogen-A647 binding fluorescence, higher = more signal;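 further: z-score merges 667 nm fluorescence with per-spot signal-to-noise over triplicate slides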
[15] = target: Follistatin (Homo sapiens) (UniProt P19883); test: FST protein binding to printed compounds – biochemical, small-molecule microarray, 635/667 nm fluorescence, primary screen (AID 1132); conditions: 635 nm fluorescence, higher = more signal
Follistatin (Homo sapiens), sequence (P19883 whole entry, looked up): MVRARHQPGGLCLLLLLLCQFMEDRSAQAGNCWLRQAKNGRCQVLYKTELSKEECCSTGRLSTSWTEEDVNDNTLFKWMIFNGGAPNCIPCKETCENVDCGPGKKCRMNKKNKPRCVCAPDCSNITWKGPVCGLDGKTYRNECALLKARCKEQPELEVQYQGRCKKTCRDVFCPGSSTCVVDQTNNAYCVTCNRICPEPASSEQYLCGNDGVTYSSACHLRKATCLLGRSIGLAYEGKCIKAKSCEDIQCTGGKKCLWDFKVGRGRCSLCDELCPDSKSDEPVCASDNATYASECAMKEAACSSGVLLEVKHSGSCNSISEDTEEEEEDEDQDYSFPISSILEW

[16] = target: Fibroblast growth factor 2 (Homo sapiens) (UniProt P09038); test: basic fibroblast growth factor binding to printed compounds – biochemical, small-molecule microarray, 635/667 nm fluorescence, primary screen (AID 1133); conditions: FGF2, fluorescence 635/667, higher = more signal
Fibroblast growth factor 2 (Homo sapiens), sequence (P09038 whole entry, looked up): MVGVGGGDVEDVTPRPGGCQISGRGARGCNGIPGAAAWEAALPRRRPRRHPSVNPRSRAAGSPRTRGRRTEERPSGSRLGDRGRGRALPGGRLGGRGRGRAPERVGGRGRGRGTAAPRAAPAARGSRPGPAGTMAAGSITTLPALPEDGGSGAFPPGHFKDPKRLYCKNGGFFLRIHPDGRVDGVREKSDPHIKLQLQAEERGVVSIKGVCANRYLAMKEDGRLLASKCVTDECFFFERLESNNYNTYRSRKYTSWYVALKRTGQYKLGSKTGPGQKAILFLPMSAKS

[17] = JC-1 mitochondrial potential readout, lung cancer cells – cell-based, A549, JC-1 fluorescence, basal, 24 h, 100 nL, profiling panel (AID 1138); conditions: higher = more signal;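 further: A549 lung adenocarcinoma cells under basal conditions with no added stimulus; test concentration not given here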
[18] = tested on: Lefty1; test: Lefty1 protein binding to printed compounds – biochemical, small-molecule microarray, 635/667 nm fluorescence, primary screen (AID 1139); conditions: fluorescence 635/667, higher = more signal
[19] = tested on: wheat germ agglutinin (Triticum aestivum), Alexa647-labelled; test: Alexa647-WGA lectin binding to printed small molecules – biochemical, small-molecule microarray, 635/667 nm fluorescence, artefact control for SMM control-protein annotation, profiling panel (AID 1140); conditions: WGA-A647 binding, 635 nm fluorescence, higher = more signal;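 further: score merges 667 nm feature emission with signal to noise over triplicate slides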
[20] = target: Luciferin 4-monooxygenase (Photinus pyralis) (UniProt P08659); test: inhibition of purified Photinus pyralis luciferase – biochemical, luminescence, purified enzyme, 2006 set, primary screen (AID 1141); conditions: purified firefly luciferase, SteadyGlo luminescence, 30 min; higher = more signal, called active from +8 up or from −8 down;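 further: cell-free assay with purified firefly luciferase at 100 ng per well in PBS; test concentration not given here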
Luciferin 4-monooxygenase (Photinus pyralis), sequence (P08659 whole entry, looked up): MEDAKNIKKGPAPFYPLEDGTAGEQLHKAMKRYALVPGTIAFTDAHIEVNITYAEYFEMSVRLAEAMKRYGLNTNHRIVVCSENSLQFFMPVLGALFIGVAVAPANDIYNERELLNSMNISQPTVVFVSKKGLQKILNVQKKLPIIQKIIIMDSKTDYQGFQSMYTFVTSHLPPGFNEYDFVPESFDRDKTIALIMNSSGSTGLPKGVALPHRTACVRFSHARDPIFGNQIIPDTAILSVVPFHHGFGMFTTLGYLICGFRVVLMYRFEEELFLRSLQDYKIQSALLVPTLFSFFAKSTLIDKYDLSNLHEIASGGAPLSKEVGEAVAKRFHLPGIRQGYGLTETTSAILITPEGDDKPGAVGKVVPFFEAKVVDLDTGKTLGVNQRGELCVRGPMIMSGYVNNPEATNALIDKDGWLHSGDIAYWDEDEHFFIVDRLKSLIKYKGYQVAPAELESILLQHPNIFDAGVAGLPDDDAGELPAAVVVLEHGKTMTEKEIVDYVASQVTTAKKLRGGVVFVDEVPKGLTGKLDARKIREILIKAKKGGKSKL

Structure (SMILES) | composite z-score [1] | composite Z-score [2] | composite z-score [3] | composite z-score [4] | composite z-score [5] | composite z-score [6] | composite z-score [7] | composite z-score [8] | composite z-score [9] | composite z-score [10] | composite z-score [11] | composite z-score [12] | composite z-score [13] | composite z-score [14] | composite z-score [15] | composite z-score [16] | z-score [17] | composite z-score [18] | composite z-score [19] | z-score [20]
CC(CCC(=O)OC[C@H]1O[C@H](C#Cc2ccccc2)C=C[C@@H]1Oc1ccc(C)cc1)=NOC[C@@H](C)[C@H](OCc1ccccc1)C(C)C | -0.607 | 0.35 (inactive) | -0.325 | -0.226 | -0.0949 | 1.47 | -0.427 | -1.2 | -0.606 | -1.14 | 0.0009 | -0.849 | -0.502 | -1.36 | -0.554 | -0.625 | -0.197 | -0.295 | -0.726 | 1.03 (inactive)
CCOC(=O)[C@H](Cc1ccccc1)NC(=O)CCC1CC(OC(=O)NCc2cccc3ccccc23)CC2(CCCC(COC(=O)NCCOc3ccccc3)O2)O1 (stereo not given in full) | 0.0423 | 0.19 (inactive) | -0.16 | -0.0859 | 0.391 | 1.05 | 0.132 | 1.24 | 0.439 | 1.12 | 1.39 | 1.01 | 0.227 | 0.725 | 0.485 | 0.279 | -0.16 | 0.573 | 0.268 | 1.13 (inactive)
C[C@H]1CC[C@@H](C(=O)O)N[C@@H]1c1cccc(N2CCCC2=O)c1 | -0.0315 | -0.38 (inactive) | -0.173 | -0.14 | -0.192 | -0.101 | -0.127 | 0.0706 | 0.456 | 0.116 | -0.0817 | 0.675 | -0.0555 | 0.25 | 0.412 | 0.229 | 1.21 | 0.132 | -0.368 | -1.21 (inactive)
CCO[C@H](c1cc(OC)cc([N+](=O)[O-])c1OC)[C@H](C)[C@@H](OC)[C@H](C)C=CCC(=O)OC | 0.825 | 0.179 (inactive) | -0.0947 | -0.0907 | 0.725 | 0.0657 | -0.0242 | 0.724 | -0.0602 | 0.666 | -0.406 | 0.257 | 0.115 | 0.949 | 0.0822 | 0.183 | 0.163 | -0.125 | 0.298 | 0.114 (inactive)
C=CC[C@@H]1C=C[C@H](ON=C(C)CCN2CCCCc3nc(C)c(C)cc32)[C@@H](CO)O1 | 0.0868 | 0.325 (inactive) | -0.0304 | -0.14 | 0.226 | 0.588 | 0.155 | 0.972 | 1.47 | -0.223 | -0.833 | -0.0192 | 0.499 | 0.635 | 1.39 | 1.36 | 0.143 | 1.56 | 0.607 | 1.38 (inactive)
CC(=O)OC[C@H]1O[C@H](CC=NOCC[C@@H]2C=C[C@H](OC(C)=O)[C@@H](COC(C)=O)O2)C=C[C@@H]1OC(C)=O | -0.076 | -0.69 (inactive) | 0.127 | -0.165 | -0.146 | -0.489 | -0.099 | 1.29 | 0.973 | 0.304 | 1.77 | 0.642 | -0.216 | -0.305 | 0.447 | 1.02 | -0.6 | 1.29 | -0.111 | 0.966 (inactive)
COC(=O)[C@H](C)NC(=O)CCC1CC(OC(=O)NCc2cccc3ccccc23)CC2(CCCC(COC(=O)NCCCN3CCCC3=O)O2)O1 (stereo not given in full) | 0.559 | -0.0448 (inactive) | 0.0485 | -0.132 | 0.378 | 0.519 | 0.0377 | 1.32 | 0.131 | 1.1 | 0.383 | 1.11 | 0.926 | 0.821 | 0.413 | 0.0982 | -0.262 | 1.23 | 0.485 | 0.86 (inactive)
CO[C@@H](C(C)C)[C@@H](C)C1OC(=O)CC1O (stereo not given in full) | -0.145 | 0.0923 (inactive) | -0.159 | -0.166 | -0.169 | -0.18 | -0.542 | -0.22 | -0.598 | -0.347 | -0.647 | -0.579 | 0.0539 | -1.29 | -0.989 | -0.278 | 0.000179 | -0.633 | -0.282 | 0.159 (inactive)
